# Source: PubChem BioAssay
# Compounds with a hit are over-represented: about 7.9% of the library has one in this group of screens.
# FMDV inh: antivirals against foot and mouth disease virus; 410,000 compounds, 1.2% hits; FMDV antiviral cell-based qHTS; Potency, µM (highest dose often 57.9 µM), for inactives: top-dose activity change, negative = inhibition, hits mostly inhibitors; calls by dose curve; tested in HEK293T cells; note: read-out not given here; potency is the fitted concentration of half-maximal effect; nearly all actives have a fitted effect of over 45% in size
# MARV entry inh: Marburg virus entry inhibition | Marburg virus pseudotyped entry inhibition, cell reporter | Potency, µM (highest dose often 37.8 µM), for inactives: at the highest dose activity change, negative = inhibition, actives largely listed as inhibitors | 300,000 compounds, 1.8% hits; calls by dose curve; tested in HEK293 cells; note: potency is the fitted concentration of half-maximal effect
# LASV entry inh: blocks Lassa virus binding to or entry into cells. 300,000 compounds, 1.2% hits. Potency, µM (titrated, usually from 37.9 µM), inactives show top-dose activity change, negative = inhibition, most hits filed as inhibitors. AID 540256. Lassa virus pseudotype entry inhibition, cell reporter; calls by dose curve; tested in HEK293 cells; note: potency is the fitted concentration of half-maximal effect; nearly all actives have a fitted effect of over 50% in size
# HCMV antiviral: human cytomegalovirus inhibition; activity change, negative = inhibition, % at 57.5 µM; HFF cells, HCMV-luciferase reporter, 72 h; active compounds read low; 410,000 compounds, 4.5% hits; AID 1259415; in the data active = activity change below about -60%; inconclusive = no clear call, values can overlap the other calls; inactive = above about -39%
#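 Inhibition of viral replication was scored as loss of reporter luminescence in HFFs infected with HCMV-luciferase (MOI 1 PFU/cell) for 72 h; compounds tested at 2 doses, normalized to buffer and Salinomycin controls.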
# HCV inhibitor: HCV inhibition; Potency, µM (top dose mostly 41.8 µM), inactives show at the top dose activity change, negative = inhibition, actives largely listed as inhibitors; 340,000 compounds, 3.4% hits; Huh7.5.1 HCVcc-Cre infection, luciferase reporter, 44 h; active = well fitted inhibition curve with a large enough effect; inconclusive = small, poorly fitted or top-dose-only effect, or another doubt; inactive = no such curve, though single readings can be large or run the other way; note: potency is the fitted concentration of half-maximal effect
#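 Reporter virus HCVcc-Cre (~0.5 moi) infects cells exposed to compound; seeding density 1,000 cells/well with 4 h settling beforehand. Luminescence, 15 sec read, taken 44 h post-infection following a 15 min RT substrate incubation.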
# An asterisk follows results filed as active; ? = inconclusive; . = no result shown; + = active, no number; ! = not active in a repeat; [ ] = remark or other dose. % is set by controls: 0 for no effect and ±100 for the full control effect.
SMILES,FMDV inh,MARV entry inh,LASV entry inh,HCMV antiviral,HCV inhibitor
CN(C)C(CNc1ccc(S(C)(=O)=O)cc1[N+](=O)[O-])c1ccccc1 (stereo not drawn),31%,?,?,-6,8%
Cc1ccc(C)c(N(C)C(=O)C2CCN(S(=O)(=O)c3cccc4nsnc34)CC2)c1,0%,?,-14%[46.1 µM],-29,.
O=C(NC1CCCCC1)c1ccc(S(=O)(=O)N2CCCCC2)cc1,-9%,3%,2.1µM*,-26,-8%
NC(C(=O)N[C@@H]1C(=O)N2C(C(=O)O)=C(Cl)CS[C@H]12)c1ccccc1 (stereo partly drawn),.,?,-4%,.,.
O=c1c(Br)c(N2CCCC2)cnn1-c1ccccc1,43%,6%,7%,15,9%
CCC(Sc1nnc(C)n2c1cc1occc12)C(=O)Nc1ccccc1F (stereo not drawn),0%,.,6%[46.1 µM],-31,.
Nc1ccccc1C(=O)NCCCN1CCOCC1,9%,1%,3%,-105*,-9%
CN1/C(=C\C=Nc2ccccc2)C(C)(C)c2ccccc21,?,?,?,?,-28%
CC(OC(=O)Cc1c[nH]c2ccccc12)C(=O)Nc1ccccc1F (stereo not drawn),-16%,?,15%,6,7%
Cc1nnc(NC(=O)C(C)Sc2nnc(CNC(=O)c3ccccc3F)n2C)s1 (stereo not drawn),-10%,?,24%,-19,23%
COc1cc(OC)cc(C(=O)Nc2nnc(SCC(=O)NCc3ccco3)s2)c1,100µM*,4%[46.1 µM],?,42,-2%
CN(Cc1ccccc1)CC1C2CCC(C2)C1O (stereo not drawn),-18%,?,10%[46.1 µM],-18,12%
CCOc1ccc(S(=O)(=O)NCCC(=O)N2CCN(c3ccccc3O)CC2)cc1,-22%,-15%,-18%,-18,-27%
Cc1ccc(C)c(CN2CCCN(Cc3cc(C)ccc3C)S2(=O)=O)c1,-9%,?,?,?,-13%
COc1ccc(-c2nc(CS(=O)(=O)CC(=O)NCCc3cc(OC)ccc3OC)c(C)o2)cc1,9%,?,-10%,-71*,?
CCN(CC)S(=O)(=O)c1ccc(NC(=O)c2ccc(OCC3CCCO3)cc2)cc1 (stereo not drawn),28µM*,.,.,-90*,6.3µM*
Cc1cc(Br)c(NC(=O)COn2nnc3ccc(S(C)(=O)=O)cc32)c(Br)c1,-23%,?,28%,-30,0%
Cc1ccnc(NC(=O)c2ccc(Cl)c(S(=O)(=O)N3CCCCC3)c2)c1,-13%,.,.,-11,13µM*
Cc1ccc(S(=O)(=O)Cc2ccccc2Cl)cc1,23%,?,?,-25,-24%
CCOC(=O)C1=C(C)NC(C)=C(C(=O)OC)C1c1cccc([N+](=O)[O-])c1 (stereo not drawn),-24%,2.5µM*!,?,?,?
CCN(CC)S(=O)(=O)c1ccc(N/N=C(\C)c2ccc3c(c2)OCO3)c([N+](=O)[O-])c1,-24%,33%,2%,0,?
COC(=O)CC(=O)CSc1nc2cc(C(=O)NCC(C)C)ccc2c(=O)n1CCc1ccccc1,-18%,.,?,-94*,.
O=C(N1CCOCC1)N1CCN(CC(O)COc2ccc3ccccc3c2)CC1 (stereo not drawn),0%,?,?,41,-5%
COc1ccc(C2C=C(c3ccc(F)cc3)Nc3nc(-c4ccc(Cl)cc4)nn32)cc1 (stereo not drawn),?,?,?,-101*,.
CCN(CC)CCOC(=O)c1ccc(N/C=C(/C#N)c2nc(-c3ccc4c(c3)OCO4)cs2)cc1,-22%,?,15%,0,10µM*
SMILES,FMDV inh,MARV entry inh,LASV entry inh,HCMV antiviral,HCV inhibitor
O=C(Nc1ccc(NC(=O)c2ccco2)cc1)c1ccco1,43%,11%[46.1 µM],0%[46.1 µM],-4,7%
FC(F)Oc1ccc(NC(=S)NCc2ccccc2)cc1Cl,-17%,12%,-15%,?,13µM*
CCOC(=O)c1c(NC(=O)C(C)Sc2cn(CCNC(=O)c3ccc(OC)c(OC)c3)c3ccccc23)sc2c1CCC2 (stereo not drawn),-18%,?,2%[46.1 µM],-108*,.
COc1ccc(C)c2sc(N(Cc3cccnc3)C(=O)CCc3ccccc3)nc12,-7%,.,0%[46.1 µM],+,.
CCC(=O)Nc1ccc2nc(SCCOc3cccc(C)c3)sc2c1,-25%,-2%[46.1 µM],-12%[46.1 µM],-64*,.
Cc1ccc(NNc2c(C)nc3ccccc3nc2=O)cc1,19%,-10%[46.1 µM],-28%,-67*,-9%
COc1ccccc1CNc1ncnc2ccc(-c3cccc(C#N)c3)cc12,-20%,.,.,.,.
CC(C)(CO)CNC(=O)CCc1nnc(-c2ccc(-c3ccccc3)cc2)o1,1%,.,.,-37,-8%
CN(Cc1ccccc1)C(=O)c1cc(-c2cccc(Cl)c2)on1,43%,-1%[46.1 µM],-22%[46.1 µM],18,.
CCc1cc(=O)oc2c3c(cc(OCC(=O)NC4CC4)c12)OC(C)(C)CC3,-20%,.,.,-10,0.79µM*
CCc1ccc(C(C)NC(=S)NCc2ccc(F)cc2)cc1 (stereo not drawn),7%,?,?,29,?
COCCN(Cc1ccccc1)C(=O)c1cccc(S(=O)(=O)N2CCN(Cc3ccccc3)CC2)c1,?,.,.,-33,.
CC(C)c1ccc(/C=N/NC(=O)C(=O)NCCCN2CCOCC2)cc1,-18%,-6%,-1%,-62*,?
CCOC(=O)c1ccc(N2CCN(c3cc(Cl)ccc3C)CC2)c(NC(=O)Nc2cccc(OC)c2)c1,-13%,.,4%[46.1 µM],17,.
CC1CCc2cc(F)ccc2N1C(=O)CCl (stereo not drawn),14µM*,?,-3%,.,?
CC1CCc2nc3sc4c(c3c(N)c2C1)CCCC4 (stereo not drawn),-10%,?,-7%,28,?
COc1cc2ccccc2cc1C(=O)NNC(=O)c1ccccc1O,.,.,.,-91*,.
S=C(NCc1ccco1)N/N=C/c1ccc(Cl)cc1,4%,-10%,4.6µM*,0,-6%
CCC(C)(C)NC(=O)C(c1ccc(C)cc1)N(Cc1cccs1)C(=O)c1ccc2c(c1)OCCO2 (stereo not drawn),-22%,15µM*,?,-21,-19%
CCN(CCNC(=O)CS(=O)(=O)Cc1nc(-c2cccc(OC)c2)oc1C)c1ccccc1,-5%,2%,1%,-3,22µM*
Cc1ccc(Cn2cc(CCC(=O)NC3CCCCC3)c3ccccc32)cc1,-15%,.,-9%[46.1 µM],?,.
CC(=O)Nc1ccc(Nc2nnc(-c3ccc(C)c(S(N)(=O)=O)c3)c3ccccc23)cc1,28%,?,5%,?,1%
Cc1cc2c(nc1C)CCCN2C[C@H](O)CN1CCCc2nc(-c3ccc(Br)cc3)ccc21,.,2%[14.2 µM],.,.,.
